# Measurements reported in PubChem BioAssay AID2685 (National Center for Advancing Translational Sciences (NCATS), 2010).
# The whole screen tested about 320,000 compounds, of which about 2,100 (0.66%) were called active. Roughly 53% stayed inconclusive and do not appear here. This is one part of a sample in which actives are shown more often than they occur. Calls follow the shape of the dose curve; as a rule, active = well fitted inhibition curve with a large enough effect in the signal ratio, with a control signal flat (not every such curve was filed as active); inconclusive = small, poorly fitted or top-dose-only effect, or effect the other way, or a change in a side signal; inactive = flat fitted curve, though single readings scatter; the % refers to the signal ratio.
# Assay: qHTS Assay for Lipid Storage Modulators in Drosophila S3 Cells;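 as to cell number change: cells counted by Cell Tracker Red CMTPX staining in the red channel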; as to lipid storage change, negative = inhibition: % is scaled to controls: 0 for no effect and ±100 for the full control effect
# Settings: BODIPY lipid droplet fluorescence, 18-24 h, cells fed with added oleic acid; cell number change: measured here: cell count max response; series mostly up to 46.1 µM
# Summary of the method: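 Laser-scanning cytometry quantifies lipid droplet accumulation (500–530 nm total intensity; droplet/cell object ratio) in oleic acid-fed (400 uM added) Drosophila S3 cells treated with a concentration series. 20 uM Triacsin C defined 100% inhibition.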
# Potency is read from the fitted curve at half-maximal effect.
SMILES,Potency,cell number change [%],"lipid storage change, negative = inhibition"
CCCS(=O)(=O)Nc1cccc(-c2ccc3nnc(C)n3n2)c1,inactive,7.15,
O=C(COC(=O)/C=C/c1ccccc1)NCc1ccccc1Cl,inactive,,
Cc1nnc(NC(=O)c2ccccc2Br)s1,inactive,8.15,
Cc1ccc(NC(=O)CCSCCC(=O)Nc2ccc(C)c(C)c2)cc1C,inactive,-13.5,
CC(C)(C)C(=O)N1CCN(c2ccc(NC(=O)c3ccc([N+](=O)[O-])o3)cc2)CC1,inactive,19.6,
CC1Nc2ccc(C(=O)NC3CCCCC3)cc2NC1=O (stereo not drawn),23.1 µM (active),18.4,
O=C(NCc1ccncc1)C1CCN(S(=O)(=O)c2ccc(F)cc2)CC1,inactive,1.32,
O=C(Nc1cccc(-n2cnnn2)c1)c1ccco1,inactive,-16.6,
COc1cc(NC(=O)c2ccc3nsnc3c2)cc(OC)c1OC,inactive,3.44,
O=C(COC(=O)c1cccnc1Cl)Nc1cccc(S(=O)(=O)N2CCCCC2)c1,inactive,-11.8,
O=C(C(c1ccccc1)c1ccccc1)N1CCN(CC(O)COc2ccccc2)CC1 (stereo not drawn),4.61 µM (active),-10.2,
CCOC(=O)/C(=N\Nc1cccc(Cl)c1)Sc1nnc(-c2ccc(OC)cc2)n1C,inactive,1.18,
COc1cc(/C=C/C(=O)NC(C)(C)C)ccc1OCc1ccccc1,29.1 µM (active),-27.6,
CCC(C)(C)NC(=O)C(c1ccc(OC)cc1)N(C(=O)CCC(=O)Nc1cc(C)on1)C1CC1 (stereo not drawn),inactive,-1.32,
COC(CNC(=O)CN1CCN(Cc2ccc(F)cc2Cl)C1=O)OC,inactive,-2.41,
CNC(=O)CN(C)S(=O)(=O)c1ccc(F)cc1,20.6 µM (active),,
COc1ccc(/C=N/NC(=O)c2cccc(NC(=O)c3ccccc3Cl)c2)cc1,inactive,-0.417,
O=C(O)CSc1nc2sc3c(c2c(=O)n1-c1ccccc1)CCC3,inactive,10.3,
COc1ccc(S(=O)(=O)N2CCC(C(=O)N[C@@H](C)C(=O)NCc3ccc(F)cc3)CC2)cc1,inactive,13.5,
N#CC1(NC(=O)COc2ccccc2[N+](=O)[O-])CCCCC1,inactive,,
Cc1noc(C)c1COc1ccc(C(=O)O)cc1,inactive,4.42,
CCOC(=O)C(=O)NNc1ccc(Cl)cc1,inactive,0.213,
c1ccc(-c2csc3ncnc(NCCN4CCOCC4)c23)cc1,inactive,-69.5,

SMILES,Potency,cell number change [%],"lipid storage change, negative = inhibition"
COc1ccc2[nH]c(C)c(CN3CCCCC3)c(=O)c2c1,inactive,-15.2,
O=C(Nc1ccccc1N1CCCCC1)c1ccc(-c2ccc(Cl)cc2)o1,14.6 µM (active),1.36,
CN1C(CC(=O)c2ccccc2)CCCC1CC(O)c1ccccc1 (stereo not drawn),18.4 µM (active),-3.64,
CCOC(=O)C1=C(C)N(C)C(=O)NC1c1cccc(O)c1 (stereo not drawn),inactive,,
Cc1ccc(NC(=O)CC(NC(=O)c2ccccc2Cl)c2ccccc2)nc1 (stereo not drawn),inactive,12.3,
O=C(c1ccc(N2CCN(C(=O)c3ccccc3)CC2)cc1)c1cccc(F)c1,2.06 µM (active),0.901,
O=[N+]([O-])c1cccc(S(=O)(=O)N2CCCCC2)c1,inactive,2.7,
Clc1ccc(Cn2ncc3c(N4CCCC4)ncnc32)cc1,inactive,-16,
O=C(OCc1ccc(F)cc1)c1cc(=O)c2ccccc2o1,inactive,11.3,
O=C(N=C1SC2CS(=O)(=O)CC2N1CCc1ccccc1)C1CCCCC1 (stereo not drawn),inactive,,
CN(c1ccccc1)S(=O)(=O)c1cccc(NC(=O)CSc2nnc(C3CC3)n2C)c1,23.1 µM (active),4.1,
Cc1cc(NS(=O)(=O)c2ccc(NC(=O)CCCC(=O)O)cc2)nc(C)n1,inactive,-5.64,
CC(C)c1nnc(NC(=O)c2ccc3ccccc3c2)s1,inactive,-0.433,
CC(=O)NCCOC(=O)Nc1ccncc1,18.4 µM (active),-23.8,
Cc1ccc(NC(=O)CSc2ccc3nnc(-c4cccnc4)n3n2)cc1,inactive,-9.27,
CSc1nnc(C(C)c2ncc(C(F)(F)F)cc2Cl)n1C (stereo not drawn),inactive,29.4,
COc1ccc(CN2c3cc(S(=O)(=O)N4CCOCC4)ccc3N3CCCC32)cc1 (stereo not drawn),16.4 µM (active),1.21,
COC(=O)CCN(C(=O)c1ccc(C)c([N+](=O)[O-])c1)c1ccccn1,inactive,16.9,
CCN(CC)CCCNC(=O)c1cn(CC)c2cc(N3CCN(C(=O)c4ccco4)CC3)c(F)cc2c1=O,inactive,3.82,
COc1ccc(S(=O)(=O)N2CCC(C(=O)NCc3cccc(OC)c3)CC2)cc1,inactive,29.1,
COc1ccc(CNC(=O)C2CCCN(c3ncnc4c3nc3n4CCCCC3)C2)cc1 (stereo not drawn),inactive,3.46,
CCc1ccc(S(=O)(=O)Nc2ccncc2)cc1,inactive,-6.32,
Cc1cc(=O)[nH]c(SCC(=O)N2CCCCC2)n1,inactive,4.95,

SMILES,Potency,cell number change [%],"lipid storage change, negative = inhibition"
CCc1ccc(-c2cc(C)no2)cc1S(=O)(=O)N1CCCN(Cc2ccc(F)cc2)C1,inactive,2.69,
CN1C(=S)SC(C)(NO)C1(C)C (stereo not drawn),5.17 µM (active),-11.6,
O=C(/C=C/c1cccc(Cl)c1)NCCc1ccccc1,inactive,4.34,
Cn1nc(C(=O)NNC(=O)C(CCC(N)=O)NS(=O)(=O)c2ccc(Cl)cc2)c2ccccc2c1=O (stereo not drawn),inactive,15.9,
CC(=O)c1c(C)[nH]c(C(=O)NCc2cccs2)c1C,inactive,,
CCCn1c(-c2cc(OC)c(OC)c(OC)c2)nc2c1c(=O)[nH]c(=O)n2Cc1ccccc1,0.651 µM (active),,
CCOC(=O)Cc1csc(NC(=S)NC(=O)c2ccc(F)cc2)n1,10.3 µM (active),-14.9,
CCOc1ccc(NC(=O)C2CCCN(S(=O)(=O)c3ccc4[nH]c(=O)ccc4c3)C2)cc1 (stereo not drawn),20.6 µM (active),23.6,
COc1ccc(NC(=O)C2CCCN2C(=O)NCc2ccccc2)c(OC)c1 (stereo not drawn),inactive,-2.72,
C1=C(CCNc2ncnc3nc[nH]c23)CCCC1,16.4 µM (active),-23.9,
CCc1nnc(NC(=O)CSc2nnc(CSc3nc(C)cc(C)n3)o2)s1,inactive,9.83,
CC(Oc1ccc(Br)cc1)C(=O)Nc1ccc(N2CCOCC2)cc1N1CCOCC1 (stereo not drawn),inactive,-0.694,
CC(CN1CCCC(C(N)=O)C1)c1ccccc1 (stereo not drawn),inactive,-8.59,
CC1(OC(=O)CCc2ccccc2)C(=O)C=C2C=C(c3ccc(C#N)cc3)N(C3CCCCC3)C=C2C1=O (stereo not drawn),inactive,20.5,
O=C(NC1CC2CCCC(C1)N2C(=S)NCCc1ccccc1)C1CC1 (stereo not drawn),inactive,-26.1,
O=C1CCN(Cc2ccccc2)CCN1CCO,inactive,13.2,
O=C(Nc1nc2ccccc2s1)c1ccc([N+](=O)[O-])o1,inactive,24.1,
C=CCN1C(=O)C(CC(=O)NCC)SC1=Nc1ccccc1OC (stereo not drawn),inactive,-0.552,
CCN(CC)CCCNc1oc(-c2ccc(OC)c(OC)c2)nc1C#N,inactive,24.5,
COc1cc(-c2nc(C(=O)NC3CCCCC3)cc3c2[nH]c2ccccc23)cc(OC)c1OC,13 µM (active),13.2,
CCc1cc2c(-c3ccccc3)cc(=O)oc2cc1OC(C)C(=O)NCC1CCC(C(=O)O)CC1 (stereo not drawn),inactive,17.8,
C=CCn1c(SCC(=O)Nc2nccs2)nnc1-c1cc2cccc(OC)c2o1,inactive,-25.4,
COCCCN(C(=O)c1ccccc1F)c1nc(-c2ccc(OC)cc2)cs1,inactive,7.94,

SMILES,Potency,cell number change [%],"lipid storage change, negative = inhibition"
COc1cccc(NC(=O)c2ccc(CN3CCc4ccccc4C3)cc2)c1,inactive,26.4,
Cc1ccnc2nc(C(=O)Nc3nccs3)nn12,inactive,-14.4,
Cc1ccccc1OCC1CNC(=O)O1 (stereo not drawn),inactive,6.67,
COc1ccccc1CNC(=O)c1sccc1-c1ccccc1,inactive,7.94,
CCOC(=O)C1=C(CN2CCN(C(=O)c3ccco3)CC2)NC(=O)NC1c1ccc(F)cc1 (stereo not drawn),inactive,-24.3,
Cc1cc(C)c(Nc2ncnc(N)n2)c(C)c1,inactive,-1.29,
Cc1ccc(NC(=O)CCNS(=O)(=O)c2cccc3nonc23)cc1,inactive,12.6,
CC(C)=C1C2CCC1C(C(=O)NCCc1ccccc1)C2C(=O)O (stereo not drawn),inactive,6.84,
O=C1CC(C(=O)Nc2cc(Cl)ccc2Cl)n2ncnc2N1 (stereo not drawn),,-2.1,6.51% [at 9.22 µM] (inactive)
Cc1ccc(-c2c(C(=O)N/N=C/c3ccco3)nnn2-c2nonc2N)cc1,inactive,-15,
COc1cc(NC(=O)c2ccccc2NS(=O)(=O)c2ccc(Cl)s2)cc(OC)c1,16.4 µM (active),-19.8,
Cc1ccccc1N(CC(=O)NCc1ccco1)C(=O)CCC(=O)Nc1nccs1,inactive,7.88,
CCCCCCC(=O)NN1CCN(C)CC1,25.9 µM (active),-18.7,
C/C(=N\NC(=O)c1ccccc1OCc1ccc(F)cc1)c1ccccn1,inactive,-7.7,
Cc1nn(Cc2ccc(C(=O)O)o2)c(C)c1[N+](=O)[O-],inactive,19.3,
COc1ccc(-c2nnc(-c3ccc(Br)o3)o2)cc1OC,inactive,2.37,
Cc1cc(Br)cc2c1NC(=O)C2(O)CC(=O)c1ccco1 (stereo not drawn),,3.68,9.35% [at 9.22 µM] (inactive)
CCCCCn1c(=O)[nH]c2cc(C(=O)N3CCN(c4ccccc4F)CC3)ccc2c1=O,inactive,0.806,
Cc1cccc(NC(=O)c2ccc([N+](=O)[O-])o2)c1C,inactive,8.85,
Nn1cc(-c2ccccc2)nc1SCC(=O)NCCN1C(=O)CSC1=O,inactive,-20.3,
Cc1cc(NC(=O)c2cccc(F)c2)no1,inactive,9.9,
